# Compounds with a hit are over-represented: about 3% of the library has one in this group of screens.
# SARS PLpro yeast: blocks SARS-CoV papain-like protease in a yeast assay; S. cerevisiae expressing SARS-CoV PLpro, growth rescue; Potency, µM (top dose mostly 32.9 µM), actives largely listed as activators; 330,000 compounds, 0.19% hits; AID 485353; calls by dose curve; also: nearly all actives have a fitted effect of over 55% in size
# Sm TGR block: inhibitors of Schistosoma mansoni thioredoxin glutathione reductase | Potency, µM (highest dose often 114 µM), hits mostly inhibitors | purified TGR, DTNB reduction, TNB absorbance 405 nm | 360,000 compounds, 3% hits | Q962Y6; active = well fitted inhibition curve with a large enough effect; inconclusive = small, poorly fitted or top-dose-only effect; inactive = no such curve, though single readings can be large or run the other way; also: nearly all actives have a fitted effect of over 60% in size
#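 First, TGR (20 nM dispensed) and NADPH were mixed with compound. Second, a 15 min room-temperature incubation followed. Third, further NADPH and then DTNB were added to start the reaction. Finally, TNB absorbance was monitored kinetically.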
# Hits are given with their value; 0 = inactive; ? = inconclusive; - = not tested or not shown; ! = a repeat was not active.
SMILES,SARS PLpro yeast,Sm TGR block
O=C(N/N=C/C=C/c1ccco1)c1cnccn1,0,10µM
COc1ccc(CCNC(=O)CSc2nc(O)c(C(C)C)c(=O)[nH]2)cc1OC,0,0
COc1cc(NCCCC(C)N)c2ncccc2c1 (stereo not drawn),0,35.5µM
COc1ccccc1NC(=S)NC(=O)CCc1ccccc1,0,4.5µM
COc1ccccc1C(=O)N/C(=C/c1ccco1)C(=O)Nc1cccc(C(=O)O)c1,0,50µM
COc1ccc(C(=O)/C=C/C(=O)N(Cc2ccc(F)cc2)C(C(=O)NC2CCCCC2)c2ccncc2)c(O)c1 (stereo not drawn),0,0
CCOC(=O)c1ccc(NC(=O)Cn2c(=O)cc(C(F)(F)F)c3c(C)nn(C)c32)cc1,-,0
O=C(c1ccc(Cl)nc1)c1cccs1,0,0
CCCc1nnc2n1N=C(c1ccc(C)cc1)CS2,0,45µM
O=C(CCCCn1c(=O)c2ccccc2n(Cc2cccc(Cl)c2)c1=O)NCc1ccc2c(c1)OCO2,-,0
CCCOc1ccc(CNC(=O)CCCN2C(=O)CSc3c2c(C)nn3-c2ccccc2)cc1,-,0
COc1cc(C2CC(=O)N(Cc3cccc(F)c3)c3ccccc3S2)cc(OC)c1OC (stereo not drawn),-,0
CCc1nn(CCCC(=O)N2CCN(c3cc(Cl)ccc3C)CC2)c(=O)c2cc3occc3n12,-,0
N#Cc1cc(Sc2ccccn2)c([N+](=O)[O-])cc1C#N,0,35µM
O=C(/C=C/c1ccc(Br)o1)NCCCN1CCOCC1,0,4.47µM
CCC(=O)c1ccc(OC(=O)c2cnccn2)cc1,0,?
Cc1c(CNC2CCCCC2)c(C(=O)O)c(C)n1Cc1c(F)cccc1Cl,-,0
COc1ccc2ccc3c(c2c1)N=C[C@]1(O3)N(C)c2ccccc2C1(C)C,0,28µM
NC(=O)C(=CNc1nc(-c2ccc(Cl)c(Cl)c2)cs1)C(N)=O,0,2.2µM
COC(=O)c1c(C)oc(C)c1S(=O)(=O)N(Cc1ccccc1)C(C)C,0,32µM
O=C1CCCc2c1cc(C(=O)NC1CCSC1=O)c(=O)n2-c1ccccc1 (stereo not drawn),0,35µM
O=C(CN1CCN(Cc2ccccc2Cl)CC1)N/N=C/C=C/c1ccco1,0,20µM
S=C(NCc1cccnc1)Nc1cccc(Cl)c1,0,32µM
CCC(=O)N(CCC(c1ccc(C)cc1)c1ccco1)Cc1ccco1 (stereo not drawn),0,14µM
COC(=O)c1sc2cccc(F)c2c1S(=O)(=O)Nc1cc(C)c(Cl)cc1OC,-,0
SMILES,SARS PLpro yeast,Sm TGR block
CC1=C(c2ccc(Cl)cc2)S(=O)(=O)N=C1N1CCN(c2cccc(C(F)(F)F)c2)CC1,-,0
COc1ccc(C(=O)N2CCC(c3ccncc3)CC2)cc1OC,-,0
C#Cc1ccc([C@H]2C=C(C(=O)N3CCOCC3)O[C@@H](OCc3ccc(CO)cc3)C2)cc1,0,?
COc1ccc(NC(=O)c2ccc(S(=O)(=O)C(F)F)cc2)c(OC)c1,0,0
O=C(c1ccc(CS(=O)c2ccccc2Cl)o1)N1CCN(c2ccccc2F)CC1 (stereo not drawn),-,0
O=[N+]([O-])c1ccc(N2CCCCCC2)c([N+](=O)[O-])c1,0,0
CCc1ccccc1NC(=O)[C@H](Cc1ccccc1)N1Cc2ccccc2C1=O,-,0
CC1(C)CC(C#N)(N2CCOCC2)CCO1 (stereo not drawn),-,13µM
COc1ccc(N2CCN(C(c3ccccc3)c3nnc(-c4ccccc4Cl)o3)CC2)cc1 (stereo not drawn),-,0
Cc1ccc(Cl)cc1NC(=O)NCc1cccn1Cc1ccc(F)cc1,-,0
Cc1ccc(NC(=O)CN2C(=O)CC(c3ccco3)Sc3ccccc32)cc1Cl (stereo not drawn),-,0
COc1cccc(-c2nc(CS(=O)CC(=O)NC(C)CCc3ccccc3)c(C)o2)c1 (stereo not drawn),?,10µM
CCCn1c2ccccc2c2cnn(CC(=O)N3CCC(C(=O)OCC)CC3)c(=O)c21,-,0
Cc1cccc(CS(=O)(=O)Cc2ccc(C(=O)NC3CCCC3)o2)c1,0,0
CCOc1ccc(-c2cc(CCCC(=O)NCCc3cc(OC)c(OC)c(OC)c3)no2)cc1,-,0
Cc1ccc(C)c(Cn2c3ccccc3c3cnn(CC(=O)NC4CCCCCC4)c(=O)c32)c1,-,0
COc1ccc(OCC(=O)c2c[nH]c3ccccc23)cc1,0,0
O=C(COc1ccc([N+](=O)[O-])cc1)Nc1ccc(N2CCN(C(=O)c3ccco3)CC2)cc1,0,35µM
CN(CCc1ccccn1)C1CC(=O)N(c2ccc(Cl)cc2)C1=O (stereo not drawn),0,10µM
CCN(CC)CCNC(=O)Cn1ncc2c3ccccc3n(Cc3ccc(Cl)cc3)c2c1=O,-,0
O=C1c2ccccc2-c2onc3ccc(Oc4ccccc4)c1c23,0,6.3µM
CC(=O)c1cccc(NC(=O)/C(=C/c2ccco2)NC(=O)c2ccco2)c1,0,0
Cc1cccc(C(=O)OCc2cc(=O)n3nc(C4CC4)sc3n2)c1,-,0
COc1ccccc1-c1nc(S(=O)(=O)c2ccccc2)c(N2CCCCC2)o1,0,0.79µM
Fc1cccc(CNc2ncnc3ccc(-c4ccoc4)cc23)c1,0,0
SMILES,SARS PLpro yeast,Sm TGR block
C=Cc1ccc(CSc2nnc(C)n3c2cc2occc23)cc1,-,0
CCOC(=O)C1CCN(C(c2ccccn2)c2c(C)[nH]c3ccccc23)CC1 (stereo not drawn),0,0.28µM
CCOC(=O)c1scc(-c2ccc(C)cc2)c1S(=O)(=O)Nc1cccc(CC)c1,-,0
O=C(CNC(=O)c1ccco1)NCC(=O)OC(C(=O)c1ccccc1)c1ccc(Cl)cc1 (stereo not drawn),0,?
Cc1c(-c2nsc(NC(=O)c3cccs3)n2)nnn1-c1ccc(Cl)cc1,-,0
CCc1ccc(NCc2cc3ccc(OC)cc3n(CC(=O)Nc3ccccc3C)c2=O)cc1,-,0
Cc1ccc(NC(=S)NCc2cccnc2)cc1,0,?
CCOC(=O)c1ccc(NC(=O)CC2C(=O)OCCN2CC)cc1 (stereo not drawn),0,22.4µM
Clc1ccccc1CN1CCN(/N=C/C=C/c2ccco2)CC1,0,15.8µM
Cc1ccc(S(=O)(=O)N2CCc3cc(C(=O)N(C)Cc4ccccc4)ccc32)cc1,-,0
Cc1ccc(NC(=O)C2CCCN(S(=O)(=O)c3cccc4nsnc34)C2)c(C)c1 (stereo not drawn),-,0
CCN(CCCNC(=O)c1ccc(Sc2ccc(F)cc2)c(NC(C)=O)c1)c1ccccc1,-,0
Oc1c(C(c2ccccc2Cl)N2CCCC2)ccc2cccnc12 (stereo not drawn),0,?
COc1ccc(-c2nc3sc(CCNC(=O)Cc4ccccc4)c(C)n3n2)cc1,-,0
COc1ccc(C(=O)n2nc(-c3ccco3)nc2NCc2cccs2)cc1,-,11.2µM
O=C(NCC(c1ccc2c(c1)OCO2)N1CCN(c2ccccc2)CC1)C(=O)Nc1ccccc1 (stereo not drawn),-,0
CCCOc1ccc(N2C(=O)CC(N3CCN(c4ccccc4F)CC3)C2=O)cc1 (stereo not drawn),0,0
Cc1cccc(NC(=S)Nc2ccccn2)c1,0,?
COc1cccc(CNC(=O)C(C)n2c(=O)cc(-c3ccccc3)c3c(C)nn(C)c32)c1 (stereo not drawn),-,0
CCOC(=O)c1ccc(NC(=O)Cn2nnc(-c3ccccc3F)n2)cc1,0,0
CN(C)c1ccc(Nc2ncnc3c2c(-c2ccccc2)cn3-c2cccc(Cl)c2)cc1,-,0
CCOC(=O)c1sc(SC)c2c1CCC/C2=N/OC,0,0
Cc1ccc(NC(=S)Nc2ccccn2)c(C)c1,0,?
CCC(C)NC(=O)c1sc2ncccc2c1-n1c(C)ccc1C (stereo not drawn),-,0
CN1CCN(C(=O)Nc2ccccc2)CC1,0,-
